Test results published in PubChem BioAssay AID2240 (Broad Institute, 2010).
Among all 37,000 compounds or so, about 100 (0.27%) were called active. Only a selection was taken, and actives are over-represented in it overall. Values without a mark were called inactive. Cut-off read from the data, not from the text of the source: active = inhibition above about 85%; inconclusive = no clear call, values can overlap the other calls; inactive = below about 68%.

Experiment: inhibitors of MITF, primary screen, MITF inhibitor project, cell-based, luminescence (AID 2240);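 note: human melanocyte line stably carrying TRPM1 promoter luciferase reporter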
Settings: TRPM1 promoter luciferase, 24 h, stronger effect = higher value, concentration not given here

First: COc1ccc(C)cc1S(=O)(=O)N1CCCC(C(=O)Nc2ccccc2C(F)(F)F)C1 (stereo unspecified)
Second: COc1ccc(C)cc1S(=O)(=O)N(C)CC(=O)Nc1ccc(Br)cc1F
The inhibition of the first is lower: 4.41% for the first, 8.55% for the second.

Going from `Cc1ccc(NC(=O)c2cccc(N(C)C)c2)cc1NC(=O)c1ccc(O)cc1` to `O=C(O)c1cccc(S(=O)(=O)Nc2ccc(O)cc2Sc2nc3ccccc3s2)c1`, the inhibition rises from -40.4% to 7.04%.

Going from `Cc1noc(C)c1NC(=O)Nc1ccc2c(c1)C(=O)N([C@H](C)CO)C[C@H](C)[C@@H](CN(C)C(=O)Nc1ccc(C(F)(F)F)cc1)O2` to `C[C@H](CO)N1C[C@H](C)[C@H](CN(C)C(=O)Nc2ccc(C(F)(F)F)cc2)Oc2ccc(NC(=O)Nc3ccccc3)cc2C1=O`, the inhibition rises from -13.6% to 43%.

Going from `CCc1ccc2c(c1)c1nc3ccccc3nc1n2CC(=O)OC` to `Cc1ccc(NC(=O)CSc2nc3ccccc3s2)cc1[N+](=O)[O-]`, the inhibition rises from -10.5% to -10%.

Compared with `O=C(O)CCCC=C(c1ccccc1)c1ccccc1`, `O=C1c2ccccc2S(=O)c2ccccc2S(=O)(=O)N1Cc1ccccc1` (stereo unspecified) is higher in inhibition: 12.2% for the first, 46.6% for the second.

First: COc1ccc(C)cc1NC(=O)CSc1nc(SC)ns1
Second: Cc1ccc(C)c(NC(=O)CSc2nc(C)nc3sc(C)c(C)c23)c1
The inhibition of the first is higher: 32.4% for the first, 3.61% for the second.

First: COc1ccc(NC(=O)Nc2ccc3c(c2)CC(=O)N([C@@H](C)CO)C[C@H](C)[C@@H](CN(C)Cc2ccc4c(c2)OCO4)O3)cc1
Second: C[C@@H]1CN([C@H](C)CO)C(=O)Cc2cc(NC(=O)Nc3ccc(C(F)(F)F)cc3)ccc2O[C@H]1CN(C)Cc1ccc(-c2ccccc2)cc1
The inhibition of the first is lower: -13.4% for the first, -11.6% for the second.

Going from `Cc1scc(C(=O)NCCc2ccc(S(N)(=O)=O)cc2)c1-c1ccccc1` to `CN(CC(=O)Nc1ccc(Br)cc1)S(=O)(=O)c1ccc2ccccc2c1`, the inhibition rises from 5.94% to 11%.

Compared with `C[C@@H]1CCCCO[C@H](CN(C)C(=O)NC2CCCCC2)[C@@H](C)CN([C@H](C)CO)C(=O)c2cc(NS(=O)(=O)c3ccc(F)cc3)ccc2O1`, `C[C@@H]1CCCCO[C@H](CN(C)Cc2ccc(Cl)c(Cl)c2)[C@@H](C)CN([C@H](C)CO)C(=O)c2cc(NS(=O)(=O)c3cn(C)cn3)ccc2O1` is lower in inhibition: 0.476% for the first, -5.53% for the second.

Compared with `CS(=O)(=O)N(CC(=O)Nc1cc(C(F)(F)F)ccc1Cl)c1ccccc1Br`, `Cc1cc(N(CC(=O)Nc2ccc(C(F)(F)F)cc2)S(C)(=O)=O)ccc1Br` is lower in inhibition: -1.7% for the first, -4.48% for the second.

Going from `Cc1ccc(C)c(NC(=O)CCC(=O)O)c1` to `Cc1nn(CC(=O)NCc2ccccn2)c(C)c1[N+](=O)[O-]`, the inhibition falls from -5.62% to -12.3%.

First: COc1ccc(S(=O)(=O)N(C)C[C@@H]2Oc3ccc(NS(=O)(=O)c4cn(C)cn4)cc3C(=O)N([C@@H](C)CO)C[C@@H]2C)cc1
Second: COc1ccc(CN(C)C[C@@H]2Oc3ccc(NS(=O)(=O)c4cn(C)cn4)cc3C(=O)N([C@@H](C)CO)C[C@H]2C)cc1
The inhibition of the first is higher: -3.33% for the first, -13% for the second.

Going from `O=C(CCn1nc(-c2ccc(Cl)cc2)c2ccccc2c1=O)Nc1ccc(Br)cc1` to `O=C(CCn1nc(-c2ccc(Cl)cc2)c2ccccc2c1=O)Nc1cccc(C(F)(F)F)c1`, the inhibition rises from -0.695% to 4.42%.

First: Cc1noc(C)c1NC(=O)N(C)C[C@@H]1Oc2ccc(NC(=O)C3CC3)cc2C(=O)N([C@H](C)CO)C[C@@H]1C
Second: C[C@H]1CN([C@@H](C)CO)C(=O)c2cc(NC(=O)NC3CCCCC3)ccc2O[C@@H]1CN(C)C(=O)Nc1cccc2ccccc12
The inhibition of the first is lower: -4.76% for the first, 10.4% for the second.

First: C[C@H]1CN([C@@H](C)CO)C(=O)Cc2cc(NS(=O)(=O)c3ccc(Cl)cc3)ccc2O[C@H]1CN(C)S(C)(=O)=O
Second: C[C@H]1CN([C@@H](C)CO)C(=O)Cc2cc(NC(=O)Nc3ccc(F)cc3)ccc2O[C@H]1CN(C)C(=O)Nc1ccc(C(F)(F)F)cc1
The inhibition of the first is higher: 0.52% for the first, -15.8% for the second.

Compared with `Cc1cc2oc(C(=O)Nc3sc4c(c3C(=O)NCc3ccco3)CCC4)c(C)c2cc1C`, `Cc1cc(C)c(C)c(Oc2coc3cc(OCC(=O)Nc4ccccc4Cl)ccc3c2=O)c1` is lower in inhibition: 0.363% for the first, -3.54% for the second.

First: C[C@@H]1CN([C@@H](C)CO)C(=O)c2cccc(NC(=O)Nc3ccccc3)c2O[C@H]1CN(C)Cc1ccccc1
Second: C[C@H](CO)N1C[C@H](C)[C@H](CN(C)C(=O)Nc2ccccc2)Oc2c(NC(=O)Nc3ccc(C(F)(F)F)cc3)cccc2C1=O
The inhibition of the first is higher: 41.2% for the first, 21.9% for the second.

Going from `COc1cc([N+](=O)[O-])ccc1NC(=S)NCc1cc(C)n(C)n1` to `C[C@H](CO)N1C[C@H](C)[C@@H](CN(C)S(=O)(=O)c2cn(C)cn2)Oc2c(NC(=O)C3CC3)cccc2C1=O`, the inhibition rises from -13.2% to -3.68%.

Compared with `C[C@@H]1CCCCO[C@@H](CN(C)C)[C@@H](C)CN([C@H](C)CO)C(=O)c2cc(N(C)C)ccc2O1`, `C[C@@H]1CN([C@H](C)CO)C(=O)c2cc(NC(=O)Nc3ccccc3)ccc2O[C@@H]1CN(C)Cc1ccc(Cl)c(Cl)c1` is higher in inhibition: 5.75% for the first, 34.3% for the second.

Going from `CCOC(=O)Cc1csc(NC(=O)c2sc3cccc(F)c3c2Cl)n1` to `Cc1ccc(-n2c(SCC(=O)Nc3ccccc3F)nnc2-c2ccccc2)cc1C`, the inhibition falls from 57.6% to 10.1%.

First: O=C(CN1C(=O)COc2ccc(Cl)cc21)Nc1ccc(N2CCOCC2)cc1
Second: O=C(CSc1nnc(-c2ccc(Br)cc2)o1)Nc1ccc2ccccc2c1
The inhibition of the first is lower: -7.45% for the first, -4.41% for the second.

First: CCSC1=C(C#N)C(=O)NCS1
Second: O=C(NCCCn1ccnc1)c1cc2c(s1)CCCC2
The inhibition of the first is lower: -7.65% for the first, 1.51% for the second.

Compared with `O=C1Cc2ccc(F)cc2CC1C1=Cc2ccc(F)cc2CC1` (stereo unspecified), `C[C@@H]1CN([C@H](C)CO)C(=O)c2cccc(NC(=O)Nc3ccc4c(c3)OCO4)c2O[C@H]1CN(C)C(=O)Nc1ccc(F)cc1` is higher in inhibition: 5.98% for the first, 7.91% for the second.
